Assay results taken from PubChem BioAssay AID618 (Sanford-Burnham Center for Chemical Genomics, 2007).
Screen size: about 87,000 compounds; about 540 (0.62%) were called active. This is one part of a sample in which actives are shown more often than they occur. No rule for the calls is given here. Measured potencies and affinities stand elsewhere.

experiment: inhibitors of MT1-MMP promoter transcription, cell-based, luciferase reporter, luminescence (AID 618); settings: MT1-MMP promoter luciferase reporter cells;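 also: actives suppress MT1-MMP promoter-driven transcription so potencies describe inhibitors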

Compound	outcome
COc1ccc(NS(=O)(=O)c2cc(C)ccc2NC(=O)c2cc(C)oc2C)cc1	active
CCN(CC)c1ccc(NC(=O)CCCCCN2C(=O)c3ccccc3C2=O)cc1	inactive
Cc1ccc2c(c1)c1c3n2CCN(C(=O)CN2CCN(C)CC2)C3CCC1 (stereo unspecified)	inactive
CN(C)S(=O)(=O)c1ccc(C(=O)Nc2ccc(CCC(=O)N3CCCC3)cc2)cc1	inactive
CCN1CCN(C(=O)c2cc3cc4ccc(OC)cc4nc3s2)CC1	inactive
CSC(=O)CC(=O)NC(=O)c1ccccc1	inactive
COC(=O)C(Cc1cnc(Cl)s1)(C(=O)OC)c1ccc([N+](=O)[O-])cc1	inactive
CSc1cc(-c2ccccc2)n(Cc2c(Cl)cccc2Cl)c(=O)c1C#N	active
COc1ccc(S(=O)(=O)Cc2ccc(C(=O)N3CCN(c4ncccn4)CC3)o2)cc1	inactive
COC(=O)c1ccc(OC(=O)c2ccc(OC)c(OC)c2)c(OC)c1	inactive
CCn1c(SCC(=O)N2CCN(c3ccc(F)cc3)CC2)nc2ccccc2c1=O	inactive
CC(C)CC(=O)Nc1cc2nn(-c3ccccc3)nc2cc1Cl	inactive
O=C1c2ccccc2-c2nccnc21	inactive
O=c1c(Cl)c(NCCCO)cnn1-c1nc2ccccc2[nH]1	inactive
NCCCCCc1nnc(SCc2cccc(Cl)c2)o1	inactive
COc1ccc(OC)c(Nc2cc(C)nc3ccccc23)c1	inactive

Compound	outcome
COc1ncnc2sc(-c3ccccc3)cc12	inactive
COC(=O)c1sc(NC(=O)c2ccc(OC)cc2OC)nc1C	active
Cc1nc(CSc2nc3[nH]ncc3c(=O)n2-c2ccccc2)cs1	inactive
Cc1cc2c(c(=O)n1Cc1ccccn1)C(C(C)C)C(C#N)=C(N)O2 (stereo unspecified)	inactive
COc1ccc(-c2nc3c(n2O)CCCC3=O)cc1OC	inactive
COC(=O)c1ccc(-c2nc3ccc(C)cc3o2)cc1	inactive
COc1ccc(C(=O)C(CN2CCOCC2)c2ccccc2)cc1 (stereo unspecified)	inactive
CCCCCOc1ccc(C(=O)C(c2ccccc2)N2CCOCC2)cc1 (stereo unspecified)	inactive
Cn1c(=O)c2c(ncn2CC(=O)N2CCN(c3ccccc3F)CC2)n(C)c1=O	inactive
Cc1cccc(-c2c3c(=O)n(C)c(=O)n(C)c3c3c(C)cc(C)nn23)c1	inactive
Cc1ccc(C)c(C(=O)CC2(O)C(=O)Nc3ccccc32)c1 (stereo unspecified)	inactive
COC(=O)c1ccccc1NC(=O)NCc1ccco1	inactive
CCN(CC)S(=O)(=O)c1ccc2nc(NC(=O)c3cccs3)sc2c1	inactive
O=C(Cn1cnc2c(nnn2Cc2ccccc2)c1=O)N1CCN(c2ccccc2)CC1	inactive
CCC(CC)C(=O)NCCc1cc2c(C)ccc(C)c2[nH]c1=O	inactive
